Experimental data taken from PubChem BioAssay AID651813 (National Center for Advancing Translational Sciences (NCATS), 2012).
The campaign covered roughly 2,100 compounds. About 1,100 (52%) were called active. About 27% were inconclusive and are not listed. So high a share suggests a set chosen from earlier hits. Some of the results follow. A number with no mark means an inactive call. Calls follow the shape of the dose curve; as a rule, active = well fitted inhibition curve with a large enough effect; inconclusive = small, poorly fitted or top-dose-only effect; inactive = no such curve, though single readings can be large or run the other way.

Biological target: DNA dC->dU-editing enzyme APOBEC-3G (Homo sapiens) (UniProt Q9HC16)
Sequence (Q9HC16 whole entry, looked up): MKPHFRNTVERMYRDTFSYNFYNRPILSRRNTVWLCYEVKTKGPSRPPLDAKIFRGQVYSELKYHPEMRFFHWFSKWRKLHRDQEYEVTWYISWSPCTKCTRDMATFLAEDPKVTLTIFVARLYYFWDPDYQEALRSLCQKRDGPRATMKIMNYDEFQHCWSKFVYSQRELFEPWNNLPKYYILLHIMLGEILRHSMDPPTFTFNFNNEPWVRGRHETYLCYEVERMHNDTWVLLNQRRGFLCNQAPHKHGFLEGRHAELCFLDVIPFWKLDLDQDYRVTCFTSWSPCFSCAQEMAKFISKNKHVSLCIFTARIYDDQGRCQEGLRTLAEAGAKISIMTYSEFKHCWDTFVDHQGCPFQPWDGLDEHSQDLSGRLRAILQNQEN
Assay: qHTS for inhibitors of Vif-A3G interactions: Cherry picks counterscreen;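 also: hits raise yellow fluorescence by blocking Vif-driven A3G-eYFP degradation; nearly all actives have a fitted effect of over 70% in size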;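 as to max response: max response given as percent of control signal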
Settings: HeLa A3G-eYFP + Vif (tagged APOBEC3G with the HIV-1 protein that degrades it), eYFP fluorescence, 24 h
In short: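 Readout is eYFP fluorescence (488 nm excitation, 500-530 nm emission) measured on Acumen Explorer after 24 h compound exposure, several concentrations, at 37 deg C. Cells: HeLa stably co-expressing Vif and C-terminally eYFP-tagged A3G; MG132 positive control.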
Potency is read from the fitted curve at half-maximal effect.

SMILES	Potency	max response
Cc1ccc(S(=O)c2ccc([N+](=O)[O-])c3nonc23)cc1 (centres undefined)		28.3%
COc1cc2c(cc1OC)CN(C(=O)c1cc(=O)c3ccccc3o1)CC2	15.8 µM (active)	
COc1ccc(S(=O)(=O)N2N=C(C)Oc3ccccc3C2=O)cc1	7.9 µM (active)	
COc1cc(-c2noc(C)c2/C=C/c2ccc(OC(C)=O)cc2)cc(OC)c1OC	0.627 µM (active)	
Cc1ccc(NC(=S)Nc2ccccn2)c(C)c1		-5.64%
CN(C)c1ccc(/C=C/c2nc3ccccc3c(=O)n2CCO)cc1	20.6 µM (active)	
C=CCOC(=O)C1=C(C)NC(C)=C(C(=O)OCC=C)C1c1cn(-c2ccccc2)nc1-c1ccco1		-22.7%
CCN1C(=S)SC(=O)C1=C1C=C(C)N(Cc2ccco2)C(C)=C1	15.8 µM (active)	
CN1CCc2c(sc(NC(=O)CSc3ccc(F)cc3)c2-c2nc3ccccc3s2)C1	2.59 µM (active)	
Cc1noc(C)c1COc1cccc(C(=O)OCC(=O)N2CC(=O)Nc3ccccc32)c1	5.59 µM (active)	
Cc1c(C(=O)OC2CCCCC2)[nH]c2c1C(=O)CC(c1ccccc1Cl)C2 (centres undefined)	9.2 µM (active)	
O=C(Nc1ccc(Cl)cc1)Nc1ccon1		-27.2%
NC(=S)N/N=C/c1cccc(O)c1O		3.32%
COc1cc(/C=C2\SC(=Nc3ccccc3)NC2=O)cc(Cl)c1O	3.66 µM (active)	
CCC1=Nc2cc(C(=O)NCc3cccnc3)ccc2Sc2ccc(C)cc21	12.5 µM (active)	
COc1cc(/C=C/c2ccnc3ccccc23)ccc1N(C)C	18.4 µM (active)	
CCOC(=S)SCC(=O)N1CCc2cc(OC)ccc2C1C1C(=O)CCCC1=O (centres undefined)	14 µM (active)	
COc1ccc(NC(=S)Nc2ncccc2C)c(OC)c1		-0.005%
CCCCCCc1cc2cc(-c3nnc(-c4ccccc4O)o3)c(=O)oc2cc1O		54.5%
Cc1c(N2C(=O)/C(=C/c3ccc(N(C)C)cc3)N(C)C2=S)c(=O)n(-c2ccccc2)n1C	20.6 µM (active)	
Cc1ccsc1/C=N\NC(=O)c1n[nH]c2c1CCC2	7.04 µM (active)	
CN(C)/C=N/C1=C(C#N)C(c2cccs2)c2ccc3ccccc3c2O1 (centres undefined)	2.8 µM (active)	
CN1CCN(c2ccc([N+](=O)[O-])cc2C(=O)c2ccc(Br)cc2)CC1	4.98 µM (active)	
Cc1ccc2nc(/C(C#N)=C/c3ccc(O)c(O)c3)[nH]c2c1		43.5%

SMILES	Potency	max response
COc1ccc2c(c1)c(C(=O)N/N=C/c1ccc(Cl)cc1)c(C)n2C	12.5 µM (active)	
O=S(=O)([N-]c1nc2ccccc2nc1-[n+]1ccc(-c2ccncc2)cc1)c1ccccc1		5.45%
Cc1ccc(NC(=O)/C=C/c2ccc([N+](=O)[O-])s2)cc1	5.17 µM (active)	
CCOc1ccccc1Nc1nnc(-c2cc3cc(OC)ccc3oc2=O)s1	5.17 µM (active)	
N#C/C(=C\c1ccc(-c2ccc(C(=O)O)cc2)o1)c1nc2ccccc2[nH]1	4.61 µM (active)	
COc1ccc(-c2nc3c4ccccc4ccn3c2Cc2ccsc2)cc1OC		-1.53%
O=[N+]([O-])c1cc(O)c2ncccc2c1		-9.81%
Cc1cc(C)cc(NC2=NC3(CCCCC3)N=C(N)N2)c1	19.8 µM (active)	
CC#Cc1cc2c(cc1O)CCC1C2CCC2(C)C(O)CCC12 (centres undefined)	4.44 µM (active)	
O=C1CCCN1c1ccc(S(=O)(=O)Nc2ccc3c(c2)OCCO3)cc1	5.59 µM (active)	
COc1ccc2oc(-c3ccccc3[N+](=O)[O-])cc(=O)c2c1	5.59 µM (active)	
CCC[N+](C)(C)c1ccc(/C=C/c2ccncc2)cc1	16.4 µM (active)	
CCc1sc(-c2cc3ccc(O)cc3oc2=O)nc1-c1ccc(C)cc1	2.59 µM (active)	
COc1ccccc1/C=N/NC(=S)Nc1cccnc1		-12.2%
CCOc1ccccc1C(=O)Nc1c(C(=O)Nc2ccc(F)cc2)oc2ccccc12	2.06 µM (active)	
CC1(C)Cc2nc3sc4c(=O)n(CC(=O)NCc5ccccc5)cnc4c3cc2CO1	3.96 µM (active)	
NC(=S)N/N=C/c1ccccc1OC(=O)/C=C/c1ccccc1		5.74%
COc1ccc(COc2cc(-c3cccc(OC)c3)nc3ccc(NC(=O)C(C)C)cc23)cc1	4.98 µM (active)	
CCOC(=O)COn1c(=O)c(-c2ccc(Br)cc2)[n+]([O-])c2ccccc21		4.24%
O=C(O)c1cccc(-c2ccc(/C=N/Nc3ccc([N+](=O)[O-])cc3)o2)c1	14.6 µM (active)	
CCNC(=S)N/N=C(\C)c1ccc(N2CCOCC2)cc1		-8.21%
O=c1c(Cl)c2oc3ccccc3nc-2c2ccccc12	10.3 µM (active)	
COC(=O)COc1cccc2c(=O)n(CC(=O)NCc3ccccc3)ccc12	6.27 µM (active)	
CC1(C(=O)NCc2ccco2)Cc2c(-c3cccc(C(N)=O)c3)ccnc2O1 (centres undefined)	7.04 µM (active)	

SMILES	Potency	max response
COc1cc(C(=O)N2CC(=O)Nc3ccccc32)cc(OC)c1OC	17.7 µM (active)	
COc1ccc(NC(=S)NN(C)C(=S)Nc2ccc(OC)cc2)cc1	6.27 µM (active)	
Clc1ccc2c(c1)C(C1=NCCN1)c1ccccc1CS2 (centres undefined)	3.14 µM (active)	
COc1ccc2nc3ccccc3nc2c1NC(=O)c1ccc(Cl)cc1	18.4 µM (active)	
O=C(Nc1cc(Cl)cc2c1-c1ccc(Cl)cc1C2O)C(Cl)Cl (centres undefined)		-14.6%
C1=Cc2ccccc2/C1=C\c1cc2c3c(c1)CCCN3CCC2	13 µM (active)	
CC(=O)Oc1cccc(N2C(=O)c3cccc4c([N+](=O)[O-])ccc(c34)C2=O)c1	15.8 µM (active)	
Cc1[nH]c2ccccc2c1/C=N/NC(=O)c1cc(-c2ccncc2)nc2ccccc12	9.94 µM (active)	
CCOc1ccc(NC(=O)/C(C#N)=C/c2ccc(N3CCCC3)c(C)c2)cc1	2.06 µM (active)	
CCN1C(=O)/C(=C/c2ccc(N3CCCC3)cc2)NC1=S		47.9%
Cc1ccc2[nH]c(C)c(/C=C/c3cc[n+](C)cc3)c2c1	0.627 µM (active)	
C=CCN1C(=O)/C(=C/c2ccc(O)c(OC)c2)S/C1=N/c1nccs1	4.61 µM (active)	
Cc1cc(C)nc(NC(=S)Nc2cccc(Cl)c2Cl)c1		1.24%
CCN(C)c1ccc(/C=N\n2nnnc2N)cc1	5.59 µM (active)	
CC(=O)c1cc(NC(=O)c2ccc(C)cc2)c(=O)oc1/C=C/N(C)C	14.6 µM (active)	
CCN(CC)c1ccc(/C=C/c2ccncc2)cc1	4.61 µM (active)	
COc1ccc(OC)c(NC(=O)c2cc(-c3cc(C)cc(C)c3O)n[nH]2)c1		-1.73%
CCN(CC)c1ccc(C=NNc2ccc([N+](=O)[O-])cn2)cc1	1.3 µM (active)	
O=C(N/N=C/c1c[nH]c2ccccc12)C1COc2ccccc2O1 (centres undefined)	14 µM (active)	
O=C(NC(=S)N1CCN(c2ccccn2)CC1)c1ccccc1		-0.54%
O=C(CN1C(=O)CSc2ncccc21)Nc1cccc(Cl)c1	23.1 µM (active)	
COc1ccc(/C=C2/CSC/C(=C/c3ccc(OC)c(OC)c3)C2=O)cc1OC	5.59 µM (active)	
CN(C)c1ccccc1-c1cc(NC=O)c2ncc(-c3cccc(C(F)(F)F)c3)n2c1	12.5 µM (active)	
COc1ccccc1NS(=O)(=O)c1cc([N+](=O)[O-])ccc1N/N=C/c1sc(N2CCOCC2)nc1-c1ccccc1	0.58 µM (active)	

SMILES	Potency	max response
CCOC(=O)c1cc2n(c1N)-c1ccccc1C2=O		-28.5%
Cn1nnc2c[n+](CC(=O)c3ccc(Cl)cc3)cc(Br)c21	19.8 µM (active)	
COc1ccc(NS(=O)(=O)c2cc(NC(=O)c3ccc(=O)[nH]c3)ccc2N2CCCC2)cc1	5.59 µM (active)	
Cc1oc(C)c2c(=O)ccc3c(c12)OC(N)=C(C#N)C3c1ccc(F)cc1 (centres undefined)		44.8%
CC1CC(=O)C2=C(C1)OC(N)=C(C#N)C2c1coc2ccccc2c1=O (centres undefined)		-19.2%
COc1ccc2c(n1)Sc1nc3ccccc3nc1N2	3.26 µM (active)	
Cc1ccc(C2C(C(=O)c3cccs3)=C(O)C(=O)N2c2nnc(C)s2)cc1 (centres undefined)	19.8 µM (active)	
CN(C)c1ccc(/C=C/c2ccnc3ccccc23)cc1	20.6 µM (active)	
CCC(C)Sc1cccc(-c2nc3cc(C)ccn3c2NC2CCCCC2)c1 (centres undefined)		18.8%
O=C1CC(c2ccccc2)Cc2[nH]c(=O)c(-c3nc(-c4cccc(Cl)c4)cs3)cc21 (centres undefined)	2.59 µM (active)	
COC(=O)c1sc2cc([N+](=O)[O-])cc(SCC(C)C)c2c1N	8.2 µM (active)	
COc1cc(/C=C2/SC(=S)N(CCC(=O)Nc3ccccc3)C2=O)cc(OC)c1OC	20.6 µM (active)	
CCOc1ccccc1NC(=O)Cn1nnc(C(=O)NCc2cccs2)c1N	0.651 µM (active)	
Cc1cc2nc3c(=O)n(Cc4ccccc4)c(=O)[nH]c3nc2cc1N	6.27 µM (active)	
O=[N+]([O-])c1ccc(Oc2cccc3cccnc23)c([N+](=O)[O-])c1	12.5 µM (active)	
CCOC(=O)c1c(Nc2ccc(Cl)cc2)sc(/C=C2\C=Nc3ccccc32)c1O	20.6 µM (active)	
CN(C)c1ccc(/C=C(\C#N)c2nc3ccccc3c(=O)[nH]2)cc1	0.411 µM (active)	
COc1ccc(CN2C(=O)C(C)Nc3ncnc(N4CCc5ccccc5C4)c32)cc1 (centres undefined)	3.53 µM (active)	
CCCOc1ccccc1C1CC(=O)NC2=C1C(=O)CCC2 (centres undefined)	6.27 µM (active)	
N#C/C(=C\c1cccc(O)c1)c1nc2ccccc2o1	7.04 µM (active)	
CN(C)c1ccc(/C=C2\Cc3ccccc3C2=O)cc1	2.59 µM (active)	
COc1ccc(OC)c(NC(=O)Cn2cnc3onc(-c4ccc(Cl)cc4)c3c2=O)c1		9.98%
